PubChem BioAssay (Tox21)
Results filed as inconclusive are left out. The source made the active and inactive calls. Unless noted, calls follow the shape of the dose curve; as a rule, active = well fitted curve in the direction sought with a large enough effect in the repeat runs; inconclusive = weak or mixed curves; inactive = no such curve, though single readings can be large; an effect the other way counts as inactive or inconclusive.

What was measured:
[1] = qHTS assay for small molecule agonists of the p53 signaling pathway (AID 651631; calls by dose curve; also: nearly all actives have a fitted effect of over 15% in size)
Procedure, shortened: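 HCT-116 cells carrying a beta-lactamase reporter under p53 response elements were dosed with compound for 16 h at 37 °C. LiveBLAzer B/G FRET substrate was then added for 2 h at room temperature, and fluorescence intensity was read to detect pathway agonism.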

[2] = qHTS assay for small molecules that induce genotoxicity in human embryonic kidney cells expressing luciferase-tagged ATAD5 (AID 651632); also: nearly all actives have a fitted effect of over 15% in size
Procedure, shortened: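 Luminescence read-out: after 16 hr compound exposure at 37C, ATAD5-luciferase HEK293T cells received Amplite, 30 min RT, then CCD imaging. A rise in signal marks genotoxic stress.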

[3] = qHTS assay for small molecule agonists of the p53 signaling pathway - cell viability (AID 651633; calls by dose curve;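 also: p53RE-bla HCT reporter cells with a stable beta-lactamase p53 reporter; series mostly up to about 83 µM; nearly all actives have a fitted effect of over 30% in size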)
Procedure, shortened: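 Viability counter-read: CellTiter-Glo luminescence (30 min, room temperature) in the same p53RE-bla plates. These plates had been exposed to compounds for 16 h at 37 C.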

[4] = qHTS assay for small molecules that induce genotoxicity in human embryonic kidney cells expressing luciferase-tagged ATAD5 - cell viability (AID 651634; calls by dose curve; also: nearly all actives have a fitted effect of over 25% in size)
Procedure, shortened: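 HEK293T ATAD5-luc cells, 2,000/well; compound 15.5 hr, 37C/5% CO2; CellTiter-Fluor 30 min, 37C; fluorescence read.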

[5] = qHTS assay for small molecule disruptors of the mitochondrial membrane potential - cell viability (AID 720634; calls by dose curve;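 also: human HepG2 liver cancer cells; series mostly up to about 83 µM; nearly all actives have a fitted effect of over 20% in size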)
Procedure, shortened: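 Luminescence from CellTiter-Glo (ATP content) gave viability in HepG2 cells, read in the same wells as the MMP dye assay after 1 hr compound exposure at 37 C.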

[6] = qHTS assay to test for compound auto fluorescence at 590 nm (red) in HepG2 cells (AID 720674)
Procedure, shortened: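 1 hr compound incubation on HepG2 cells, 37 C, 5% CO2; plate read ex 540 nm / em 590 nm; intensities reported as Rose Bengal sodium equivalents.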

[7] = qHTS assay to test for compound auto fluorescence at 535 nm (green) in HepG2 cells (AID 720675)
[8] = qHTS assay to test for compound auto fluorescence at 460 nm (blue) in HEK293 cells (AID 720678)
Procedure, shortened: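 Triamterene serves as the blue fluorophore standard. Compound signal at 405/460 nm is read in HEK293 wells (2,000 cells, 10% dialyzed FBS) after overnight treatment at 37C.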

[9] = qHTS assay to test for compound auto fluorescence at 590 nm (red) in HEK293 cells (AID 720679)
Procedure, shortened: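 We plated HEK293 cells in 10% dialyzed FBS medium, let them adhere for 4-5 hr, then added 23 nL compound. Overnight at 37C and 5% CO2 preceded fluorescence measurement at 540/590nm.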

[10] = qHTS assay to test for compound auto fluorescence at 535 nm (green) in HEK293 cells (AID 720680)
[11] = qHTS assay to test for compound auto fluorescence at 460 nm (blue) in HEK293 cell free culture (AID 720681)
Procedure, shortened: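 Blue fluorescence (Ex 405/Em 460 nm, triamterene-equivalent) was read immediately after pin transfer of compound or DMSO into medium (DMEM, 10% FBS) without cells.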

[12] = qHTS assay to test for compound auto fluorescence at 535 nm (green) in HEK293 cell free culture (AID 720682)
Procedure, shortened: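 Green-label autofluorescence (485 nm excitation, 535 nm emission) measured on compound added to cell-free culture medium (DMEM, 10% FBS). Output is expressed relative to fluorescein.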

[13] = qHTS assay to test for compound auto fluorescence at 590 nm (red) in HEK293 cell free culture (AID 720683)
Procedure, shortened: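 Red-channel autofluorescence of compounds in culture medium (DMEM, 10% FBS), no cells, measured at 540/590 nm. Rose Bengal sodium is the reference fluorophore for equivalence.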

[14] = qHTS assay to test for compound auto fluorescence at 590 nm (red) in HepG2 cell free culture (AID 720684)
Procedure, shortened: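 Cell-free; medium MEM + 10% FBS; compound or DMSO added by pintool; read Ex 540/Em 590 nm; Rose Bengal sodium as red reference fluorophore.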

[15] = qHTS assay to test for compound auto fluorescence at 460 nm (blue) in HepG2 cell free culture (AID 720685)
Procedure, shortened: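 Cell-free plates of MEM plus 10% FBS received 23 nL compound or DMSO vehicle; blue-channel (405/460 nm) intensity scored against triamterene as reference fluorophore.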

[16] = qHTS assay to test for compound auto fluorescence at 535 nm (green) in HepG2 cell free culture (AID 720686)
[17] = qHTS assay to test for compound auto fluorescence at 460 nm (blue) in HepG2 cells (AID 720687)
Procedure, shortened: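 Blue-channel autofluorescence (Ex/Em 405/460 nm, triamterene-equivalent) was measured after 1 hr compound exposure at 37 C, 5% CO2. Cells were HepG2, plated overnight at 37 C in MEM plus 10% FBS.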

[18] = target: Glucocorticoid receptor (Homo sapiens) (UniProt P04150); test: qHTS assay to identify small molecule agonists of the glucocorticoid receptor (GR) signaling pathway (AID 720691; active = well fitted activation curve with a large enough effect in the signal ratio in the repeat runs, not every such curve was filed as active; the % refers to the signal ratio)
Procedure, shortened: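 HeLa GR-bla reporter line; cells pre-incubated 4 h, compound in DMSO 18 h at 37 C; LiveBLAzer B/G FRET substrate 2 h RT; fluorescence intensity read-out.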

[19] = target: Glucocorticoid receptor (Homo sapiens) (UniProt P04150); test: qHTS assay to identify small molecule antagonists of the glucocorticoid receptor (GR) signaling pathway (AID 720692; active = well fitted inhibition curve with a large enough effect in the signal ratio in the repeat runs, not every such curve was filed as active; the % refers to the signal ratio)
Procedure, shortened: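 Read-out: beta-lactamase FRET substrate fluorescence, 2 h at room temperature, in HeLa cells stably carrying a GRE-driven bla reporter. Compounds were co-incubated with 5 nM dexamethasone agonist (final) for 18 h at 37 C.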

[20] = qHTS assay for small molecule disruptors of the mitochondrial membrane potential (AID 720635)
Procedure, shortened: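 Mitochondrial membrane potential tracked with Mito-MPS dye, red aggregates (ex 540/em 590 nm) against green monomers (ex 490/em 535 nm). Compound treatment 1 hr at 37C, dye 30 min in HepG2.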
% is scaled to controls: 0 for no effect and ±100 for the full control effect.

Sequence of Glucocorticoid receptor (Homo sapiens) (P04150 whole entry, looked up): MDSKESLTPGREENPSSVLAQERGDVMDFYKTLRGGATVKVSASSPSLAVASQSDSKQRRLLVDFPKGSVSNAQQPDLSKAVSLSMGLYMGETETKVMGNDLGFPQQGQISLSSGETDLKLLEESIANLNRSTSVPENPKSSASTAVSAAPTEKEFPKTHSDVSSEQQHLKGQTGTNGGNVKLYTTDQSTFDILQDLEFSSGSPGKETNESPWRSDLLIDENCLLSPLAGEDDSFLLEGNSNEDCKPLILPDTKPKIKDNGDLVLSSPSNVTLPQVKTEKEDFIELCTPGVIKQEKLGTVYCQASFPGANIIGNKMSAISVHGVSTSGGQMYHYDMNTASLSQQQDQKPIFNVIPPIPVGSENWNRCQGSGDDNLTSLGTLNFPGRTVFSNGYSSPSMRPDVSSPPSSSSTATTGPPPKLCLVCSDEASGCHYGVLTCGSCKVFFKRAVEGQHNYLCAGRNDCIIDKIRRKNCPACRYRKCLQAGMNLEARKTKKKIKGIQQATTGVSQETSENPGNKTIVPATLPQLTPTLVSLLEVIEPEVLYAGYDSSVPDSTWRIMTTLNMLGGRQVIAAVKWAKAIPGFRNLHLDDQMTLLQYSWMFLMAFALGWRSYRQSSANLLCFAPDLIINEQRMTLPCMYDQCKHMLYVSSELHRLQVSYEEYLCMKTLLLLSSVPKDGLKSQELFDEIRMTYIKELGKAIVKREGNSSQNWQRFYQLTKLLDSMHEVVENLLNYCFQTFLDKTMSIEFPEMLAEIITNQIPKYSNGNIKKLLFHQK

Cc1cccc2sc3nncn3c12
inactive: Potency [1] | outcome [2] | Potency [3] | Potency [4] | Potency [5] | outcome [6] | outcome [7] | outcome [8] | outcome [9] | outcome [10] | outcome [11] | outcome [12] | outcome [13] | outcome [14] | outcome [15] | outcome [16] | outcome [17]

CCN(CC)C1CCCCC1
inactive: Potency [1] | outcome [2] | Potency [3] | Potency [4] | Potency [5] | outcome [6] | outcome [7] | outcome [8] | outcome [9] | outcome [10] | outcome [11] | outcome [12] | outcome [13] | outcome [14] | outcome [15] | outcome [16] | outcome [17] | Potency [18] | Potency [19]

CCC(C)(C#N)N=NC(C)(C#N)CC (stereo not drawn)
inactive: Potency [1] | outcome [2] | Potency [3] | Potency [4] | Potency [5] | outcome [6] | outcome [7] | outcome [8] | outcome [9] | outcome [10] | outcome [11] | outcome [12] | outcome [13] | outcome [14] | outcome [15] | outcome [16] | outcome [17]

Cc1ccc2c(c1)C1CN(C)CCC1N2 (stereo not drawn)
inactive: Potency [1] | outcome [2] | Potency [3] | Potency [4] | Potency [5] | Potency [20] | outcome [6] | outcome [7] | outcome [8] | outcome [9] | outcome [10] | outcome [11] | outcome [12] | outcome [13] | outcome [14] | outcome [15] | outcome [16] | outcome [17] | Potency [18] | Potency [19]

CCN(CCO)CCn1c(Cc2ccccc2)nc2c1c(=O)n(C)c(=O)n2C
inactive: Potency [1] | outcome [2] | Potency [3] | Potency [4] | Potency [5] | Potency [20] | outcome [6] | outcome [7] | outcome [9] | outcome [10] | outcome [11] | outcome [12] | outcome [13] | outcome [14] | outcome [15] | outcome [16] | outcome [17] | Potency [18] | Potency [19]

CC(=O)OCC1=C(C(=O)O)N2C(=O)[C@@H](N)[C@H]2SC1
inactive: Potency [1] | outcome [2] | Potency [3] | Potency [4] | Potency [5] | Potency [20] | fluorescence, relative to Rose Bengal [6] 0.341% [at 18.6 µM] | fluorescence, % of fluorescein control [7] 0.0248% [at 18.6 µM] | fluorescence, % of fluorescent control [9] 0.0847% [at 18.6 µM] | fluorescence, % of fluorescein [10] -0.0094% [at 18.6 µM] | fluorescence, % of fluorescent control [11] -0.0418% [at 18.6 µM] | activity change [12] 0.0026% [at 18.6 µM] | fluorescence, % of fluorescent control [13] 0.162% [at 18.6 µM] | fluorescence, % of Rose Bengal [14] 0.155% [at 18.6 µM] | fluorescence, % of fluorescent control [15] -0.0695% [at 18.6 µM] | fluorescence, % of fluorescein control [16] 0.161% [at 18.6 µM] | fluorescence, % of fluorescent control [17] 0.185% [at 18.6 µM] | Potency [18] | Potency [19]

CC(=NC#N)N(C)Cc1ccc(Cl)nc1
inactive: Potency [1] | outcome [2] | Potency [3] | Potency [4] | Potency [5] | outcome [6] | outcome [7] | outcome [8] | outcome [9] | outcome [10] | outcome [11] | outcome [12] | outcome [13] | outcome [14] | outcome [15] | outcome [16] | outcome [17]
